Bioassay records: PubChem BioAssay, National Center for Advancing Translational Sciences (NCATS)
Rows were chosen to be rich in hits. Some 11% of all compounds tested hit in one or more screens of this group.
FBPA coupling cs = qHTS Assay for Inhibitors of Fructose-1,6-bisphosphate Aldolase from Giardia Lamblia: Coupling assay counterscreen. AID 2472, 2010. activity change, negative = inhibition, % at 58.2 µM, hits read low. coupling enzyme system counterscreen, AmpLite Red fluorescence. actives 0.67% (n = 290,000); in the data active means activity change below about -30%
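Final compound at 57.5 uM, incubated 10 min at RT with coupling enzyme reagent (glyceraldehyde-3-phosphate), then 20 min with substrate and AmpLite Red detection. Fluorescence read at 525/598 nm; tests interference with the coupling assay, not aldolase inhibition.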
G9a inh = qHTS Assay for Inhibitors of Histone Lysine Methyltransferase G9a | Histone-lysine N-methyltransferase EHMT2 (Homo sapiens), Q96KQ7 | G9a H3K9 monomethylation, AlphaScreen, 2 h | Potency, µM (top dose mostly 102 µM), for inactives: top-dose activity, negative = inhibition, actives largely listed as inhibitors | actives 8.8% (n = 350,000) | AID 504332, 2011; further: potency means the concentration at half of the fitted maximal effect; nearly all actives have a fitted effect of over 75% in size
Target sequence (Q96KQ7 913-1193 limits assumed): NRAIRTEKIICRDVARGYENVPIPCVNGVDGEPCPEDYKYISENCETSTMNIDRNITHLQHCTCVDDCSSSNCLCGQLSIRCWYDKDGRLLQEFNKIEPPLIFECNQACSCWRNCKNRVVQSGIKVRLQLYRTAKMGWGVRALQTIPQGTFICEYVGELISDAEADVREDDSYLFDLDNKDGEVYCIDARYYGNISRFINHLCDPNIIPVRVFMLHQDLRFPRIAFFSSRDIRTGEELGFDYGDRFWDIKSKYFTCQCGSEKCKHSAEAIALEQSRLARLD
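G9a (20 nM) preincubated 15 min RT with compounds, then 500 nM biotinylated H3K9 peptide and 20 uM SAM added; 2 h RT reaction. Monomethyl-H3K9 product detected by AlphaScreen with anti-H3K9me1 antibody, streptavidin donor and anti-rabbit IgG acceptor beads.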
Tau fluor cs = Counterscreen qHTS for Inhibitors of Tau Fibril Formation, Fluorescence Polarization | Potency, µM (highest dose often 57.7 µM), for the others: top-dose activity change, negative = decrease | tau K18 P301L Alexa594 fluorescence, heparin fibrillization | actives 0.93% (n = 280,000); further: potency means the concentration at half of the fitted maximal effect; nearly all actives have a fitted effect of over 55% in size
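Human K18 P301L tau (15 uM unlabeled plus 0.24 uM Alexa 594-labeled, final) in 100 mM sodium acetate pH 7 was mixed with compound and 20 uM heparin and incubated 6 hr at 37 C.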
Sfp inh = qHTS Assay for Inhibitors of Bacillus subtilis Sfp phosphopantetheinyl transferase (PPTase). 4'-phosphopantetheinyl transferase ffp (Bacillus subtilis), Q9F4F7. Biochemical Sfp PPTase activity, qHTS. Potency, µM, for inactives: largest response in the series, negative = inhibition, most hits filed as inhibitors. actives 3.5% (n = 310,000). AID 1490, 2009;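 further: the enzyme is Sfp with the accession as filed and its product quenches rhodamine fluorescence; potency means the concentration at half of the fitted maximal effect; 0% = enzyme reaction without inhibitor and -100% = no enzyme wells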
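Sfp 15 nM + cpd, 15 min RT; start w/ rhodamine-CoA 5 uM, BHQ-2-YbbR 12.5 uM (final); 50 mM Hepes pH 7.6, 10 mM MgCl2, 0.01% NP-40, 0.01% BSA; read 525/598 nm at 0 and 30 min.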
Tau ThT inhib = qHTS for Inhibitors of Tau Fibril Formation, Thioflavin T Binding; Microtubule-associated protein tau (Homo sapiens), P10636; recombinant tau K18 P301L (four-repeat tau fragment), heparin-induced fibrillization, ThT fluorescence; Potency, µM (series often up to 57.4 µM), for the others: top-dose activity, negative = inhibition, usual class: inhibitors; actives 2.1% (n = 270,000); further: potency means the concentration at half of the fitted maximal effect; nearly all actives have a fitted effect of over 55% in size
Target sequence (P10636 561-689 P618L limits assumed): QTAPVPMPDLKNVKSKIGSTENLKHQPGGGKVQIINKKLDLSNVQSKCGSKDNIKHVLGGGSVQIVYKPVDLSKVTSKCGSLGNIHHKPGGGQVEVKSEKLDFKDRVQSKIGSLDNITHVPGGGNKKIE
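In this qHTS, human K18 P301L tau is incubated with compound and heparin for 6 hr at 37 C, and Thioflavin T fluorescence then reports fibril load.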
Tau fibril FP = qHTS for Inhibitors of Tau Fibril Formation, Fluorescence Polarization. actives 0.39% (n = 280,000). K18 P301L tau heparin fibrillization, Alexa594 FP, 6 h. Potency, µM (highest dose often 57.7 µM), for the others: at the top dose activity, negative = inhibition, usual class: inhibitors. AID 1468, 2008; further: potency means the concentration at half of the fitted maximal effect; nearly all actives have a fitted effect of over 55% in size
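Compound effects on tau fibrillization are measured by Alexa 594 fluorescence polarization (ex 555, em 632 nm). K18 P301L tau is used at 15 uM with 0.24 uM labeled tracer, and 20 uM heparin induces aggregation over 6 hr at 37 C.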
Active calls of the source: *; u = inconclusive; x = no result given; [ ] = remark or other dose. Unless noted, the call rests on the fitted dose curve; in most records, active means well fitted curve in the direction sought with a large enough effect; inconclusive means small, poorly fitted or top-dose-only effect, or another doubt; inactive means no such curve, though single readings can be large; an effect the other way counts as inactive or inconclusive. Unless noted, on the % scale 0 is the no-effect control and ±100 the full control effect.

SMILES	FBPA coupling cs	G9a inh	Tau fluor cs	Sfp inh	Tau ThT inhib	Tau fibril FP
O=C(CCc1cn(Cc2ccc(F)cc2)c2ccccc12)NCCc1ccc(Cl)cc1	x	-4%[59 µM]	-20%	x	-5%	-4%
OCCCn1c(-c2ccc(F)cc2)csc1=Nc1ccc(F)cc1	x	16µM*	u	x	u	-4%
Cc1ccc(-n2c(CNc3cccc(Cl)c3)n[nH]c2=S)cc1	2	4.5µM*	9%	-15%	4%	3%
COC(=O)c1ccccc1NC(=O)[C@H]1O[C@@H]2OC(C)(C)O[C@@H]2[C@H]2OC(C)(C)O[C@H]21	x	-31%[59 µM]	-7%	x	-2%	-6%
Cc1ccc(S(=O)(=O)CCC(=O)N(CCCN2CCOCC2)c2nc3ccccc3s2)cc1	x	45µM*	x	x	x	x
Cc1nn2c(=O)cc(COC(=O)c3ccc(NC(=O)c4cccc(Br)c4)cc3)nc2s1	x	-28%[59 µM]	-12%	x	-7%	u
CCOc1ccc(NC(=O)Cn2c(=O)c(CNc3ccc(CC)cc3)cc3cc4c(cc32)OCO4)cc1	x	1%[59 µM]	u	x	10%	15%
COc1ccc(CN2CCCCCC2)cc1Br	3	32µM*	x	0%	x	x
CN1CCC(OC(=O)COc2ccc(Br)cc2)CC1	-1	45µM*	5%	0%	-3%	5%
O=C(Nc1c(C(=O)c2ccc(F)cc2)oc2ccccc12)c1cc(-c2ccccc2)on1	x	-19%[59 µM]	-13%	x	2%	-7%
CC(=O)C(Sc1ccc2nnc(-c3ccc(F)cc3)n2n1)C(C)=O	-3	18µM*	-6%	10%	-7%	-6%
O=C(/C=C/c1ccc(F)cc1)Nc1nc2n(n1)C(c1ccc(Cl)cc1)C=C(c1ccccc1)N2 (stereo unspecified)	x	-9%[59 µM]	-9%	x	3%	-3%
COc1ccc(NC(=O)c2c(-c3ccc(C)cc3)nnc3ccccc23)cc1Cl	x	7%[59 µM]	1%	x	11%	-12%
CC1(C)Cc2c(ccc3ccccc23)C(=O)N1	0	-1%[12.7 µM]	4%	7%	-5%	1%
CCCNC(=O)c1csc(Nc2cccc3ccccc23)n1	-2	16%[0.501 µM]	x	-11%	x	x
CCCCOc1ccc(C2c3c(oc4ccc(C)cc4c3=O)C(=O)N2CCCN(C)C)cc1OCC (stereo unspecified)	x	-36%[59 µM]	-8%	x	4%	2%
Cc1cc(OCCCn2ccnc2)cc(C(C)C)c1	0	8.9µM*	-14%	-17%	-14%	4%
Cc1nc(C)c(CCNC(=O)c2cccc(Cl)c2)s1	-1	79µM*	-4%	-2%	-13%	5%
Cc1cc(C)cc(Nc2cc(C(=O)NCc3ccccc3)c3ccccc3n2)c1	x	47%[59 µM]	3.5µM*[quencher]	x	-13%	u
CS(=O)(=O)c1ccc2nc(NC(=O)CN3CCC(Cc4ccccc4)CC3)sc2c1	3	-1%[2.33 µM]	x	15%	x	x
COc1ccc(Nc2nc3ccc(C)cc3nc2-n2nc(C)cc2C)cc1Cl	x	70%[59 µM]	14µM*[quencher]	x	-10%	u
Cc1cccc(Nc2nnc(SCC(=O)c3ccc(Br)s3)s2)c1C	5	4.5µM*	7%	6%	8%	7%
Nc1c(C(=O)NCCc2ccccc2)sc2nc(N3CCOCC3)c3c(c12)CCCC3	0	16µM*	u	22µM*	u	-1%
